A selection: hits, their analogues and other compounds. The true share with any hit is near 6.2%.
HT1080-NT tox: kills 2HG-producing HT-1080-NT fibrosarcoma cells; HT-1080-NT fibrosarcoma viability, CellTiter-Glo ATP luminescence, 48 h; Potency, µM (doses to about 46.1 µM), inactives show at the highest dose activity, negative = less viability, usual class: cytotoxic; 360,000 compounds, 1.6% hits; AID 686970;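 also: NT is the 2HG producing partner of a matched IDH1 knockdown line; 0% = DMSO-treated cells and -100% = media-only wells without cells; nearly all actives have a fitted effect of over 55% in size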
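Compounds were tested in concentration-response format on HT-1080-NT cells for 48 hours at 37 degrees C. Cell viability came from CellTiter-Glo luminescence; curves were classified by r2, response magnitude and activity.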
HT1080 IDH1KD tx: toxicity to HT-1080 IDH1 knockdown cells (counter line); 360,000 compounds, 2% hits; Potency, µM (doses to about 46.1 µM), without a hit: top-dose activity, negative = toxicity, hits mostly cytotoxic; HT-1080 IDH1 knockdown viability, ATP luminescence, 48 h; AID 686971;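 also: 0% = DMSO wells and -100% = cell-free medium wells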
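Using the IDH1-knockdown HT-1080 line run in the same batch and compound series as the NT line, viability after 48 h at 37 °C was determined by CellTiter-Glo luminescence and expressed as % activity.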
KB-V1 cytotox: kills drug-selected multidrug resistant KB-V1 cells; Potency, µM (top dose mostly 46.1 µM), actives largely listed as cytotoxic; KB-V1 MDR cells viability, CellTiter-Glo, 72 h; 400,000 compounds, 3.4% hits; also: % is scaled to controls: 0 for no effect and ±100 for the full control effect; nearly all actives have a fitted effect of over 60% in size
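Compound-treated KB-V1 multidrug-resistant cells, 72 h, 37 degrees C; viability by CellTiter-Glo. Fitted qHTS curves give the values.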
ATXN2 expr inh: inhibitors of ATXN2 expression; 360,000 compounds, 0.72% hits; AID 1745845; Potency, µM (titrated, usually from 57 µM), for the others: at the top dose activity change, negative = inhibition, most hits filed as inhibitors; HEK-293 ATXN2-luciferase reporter, luminescence, 24 h; also: % is scaled to controls: 0 for no effect and ±100 for the full control effect; nearly all actives have a fitted effect of over 55% in size
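qHTS (up to 57 uM final) was run with 24 h compound exposure of reporter cells at 37 °C. Each well was multiplexed: SteadyGlo luminescence measured ATXN2-luciferase expression after a fluorogenic Gly-Phe-AFC viability readout (25 uM final).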
S2 tox: reduces viability in counter-screen for ATXN expression inhibitors. S2 cells (HEK-293 line with an ATXN2-luciferase reporter) viability, CellTiter-Fluor protease fluorescence, 24 h. Potency, µM (doses to about 56.7 µM), hits mostly cytotoxic. 400,000 compounds, 0.49% hits. AID 651635; also: nearly all actives have a fitted effect of over 40% in size
KB-3-1 cytotox: KB-3-1 parental cell cytotoxicity; KB-3-1 viability, CellTiter-Glo ATP luminescence, 72 h; Potency, µM (top dose mostly 46.1 µM), usual class: cytotoxic; 400,000 compounds, 1.4% hits; also: % is scaled to controls: 0 for no effect and ±100 for the full control effect; nearly all actives have a fitted effect of over 60% in size
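Multi-concentration cytotoxicity screen in KB-3-1 cells grown in DMEM lacking phenol red with 10% FBS. After 72 h at 37 °C with compound, ATP-dependent luminescence was recorded.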
* hit, by the source's call; i = inactive; ? = inconclusive; . = no result shown; ! = repeats disagree; [ ] = dose if it differs, or a comment. Calls follow the shape of the dose curve; as a rule, active = well fitted curve in the direction sought with a large enough effect; inconclusive = small, poorly fitted or top-dose-only effect, or another doubt; inactive = no such curve, though single readings can be large; an effect the other way counts as inactive or inconclusive. Potency is read from the fitted curve at half-maximal effect.

SMILES	HT1080-NT tox	HT1080 IDH1KD tx	KB-V1 cytotox	ATXN2 expr inh	S2 tox	KB-3-1 cytotox
CCN(CC)S(=O)(=O)c1ccc2oc(SCC(=O)Nc3cc(C)on3)nc2c1	-3%	?	3.7µM*	?	i	?
Cc1ccccc1-n1cc(C(=O)c2cc(Cl)ccc2O)cc(C#N)c1=O	0%	-1%	15µM*	-7%	i	?
Cc1ccc(SC(C)C(=O)Nc2ccccc2-c2ccccc2)cc1 (stereo unspecified)	-1%	-7%	21µM*	-16%	i	i
CCc1cccc(C)c1NC(=O)c1cc2ccccc2o1	.	.	i	-2%	i	i
O=C(NCc1ccncc1)C(=O)Nc1nc(C23CC4CC(CC(C4)C2)C3)cs1	0%	-8%	i	-18%	i	i
O=C1CCN(Cc2cccc(C(F)(F)F)c2)CCN1Cc1ccccn1	.	.	.	.	i	.
O=C(N/N=C/c1cn(-c2ccccc2)nc1-c1cc2ccccc2o1)c1c[nH]c2ccccc12	-23%	-23%	i	46%	i	i
CCOc1ccc(-c2cc(C(=O)Nc3ccc4c(c3)OCCO4)c3ccccc3n2)cc1	?	?	?	6%	i	18µM*
Cc1cccc(C(=O)NC(=S)NNC(=O)c2ccc(Cl)cc2)c1	?	8.2µM*	?	-38%	?	?
Cc1ccccc1Cn1cc(NC(=O)c2noc3c2CC(C(C)(C)C)CC3)cn1 (stereo unspecified)	?	?	18µM*	-26%	i	i
N#CC1=C2SCC(O)(c3ccccc3)N2C(=O)CC1c1cccs1 (stereo unspecified)	0.63µM*	0.35µM*	0.58µM*	34%	i	0.73µM*
O=C(CNc1cccc(C(F)(F)F)c1)Nc1cccc(S(=O)(=O)N2CCCC2)c1	-8%	-15%	?	?	i	?
O=C(COc1ccccc1F)Nc1ccc2[nH]c(=O)[nH]c2c1	10%	1%	6.5µM*	3%	?	?
CCN(CC)CCNc1cc(C)nc2c1C(=O)C(=O)C=C2N1CCCCC1	5%	-15%	?	.	14µM*	i
NC(=NCCc1ccccc1)NS(=O)(=O)c1ccc(F)cc1	-9%	2%	16µM*	-8%	i	i
CCOc1ccc(OCc2cccc(C(=O)O)c2)cc1	7.9µM*	7.9µM*	i	0.28µM*	i	i
COc1ccc(CCN2C(=O)N(c3ccc(F)cc3)C(=O)C2CC(=O)Nc2ccccc2)cc1 (stereo unspecified)	.	.	i	2%	?	i
CCN(CC)C1CCN(C(=O)c2cnn(-c3nccc(-c4ccco4)n3)c2C(C)C)C1 (stereo unspecified)	.	.	.	.	i	.
Cc1cccc(C(=O)Nc2sc3c(c2C(=O)O)CCCC3)c1	?	-24%	7.3µM*!	33%	?	6.5µM*!
Cc1cc(-c2ccnc(-n3ncc(C(=O)NCC4CCCO4)c3C3CC3)n2)c(C)s1 (stereo unspecified)	.	.	.	.	i	.
COc1cc2nc(CN(C)Cc3ccc(SC)cc3)[nH]c(=O)c2cc1OC	-8%	-15%	?	?	i	i
COC(=O)c1sc2cccc(F)c2c1S(=O)(=O)N1CCN(c2cccc(OC)c2)CC1	.	.	i	2%	i	i
COc1cccc(NC(=O)C2CCN(C(=O)N3CC(C)Oc4ccccc43)CC2)c1 (stereo unspecified)	.	.	i	.	.	i
COc1cc(OC)c(NC(=O)N2CCCn3nc(C)cc32)cc1Cl	.	.	i	10%	i	i
C=CC[n+]1c(-c2ccc(OC)c(OC)c2)csc1NNC(=O)Nc1ccccc1	?	16µM*	18µM*	?	?	?
Cc1ccc(SCC(=O)OCC(=O)N(CC(C)C)c2c(N)n(Cc3ccccc3)c(=O)[nH]c2=O)c(C)c1	?	23µM*	i	-31%	i	i
COc1ccc(Cl)cc1C(=O)Nc1ccc2nc3n(c(=O)c2c1)CCCC3	-12%	1%	?	14%	i	i
